# Bioassay records deposited in PubChem BioAssay by National Center for Advancing Translational Sciences (NCATS).
# D2 ag-1 – Beta-Arrestin HTS for Positive Allosteric Modulators of the Human D2 Dopamine Receptor: Agonists | D(2) dopamine receptor (Homo sapiens), P14416 | DiscoveRx PathHunter D2 beta-arrestin, luminescence, 90 min; 100% = 57 uM dopamine signal | 360,000 compounds, 0.084% hits | activation, % (test concentration not listed); in the data active means activation above about 40%
# Target sequence (P14416 whole entry, looked up): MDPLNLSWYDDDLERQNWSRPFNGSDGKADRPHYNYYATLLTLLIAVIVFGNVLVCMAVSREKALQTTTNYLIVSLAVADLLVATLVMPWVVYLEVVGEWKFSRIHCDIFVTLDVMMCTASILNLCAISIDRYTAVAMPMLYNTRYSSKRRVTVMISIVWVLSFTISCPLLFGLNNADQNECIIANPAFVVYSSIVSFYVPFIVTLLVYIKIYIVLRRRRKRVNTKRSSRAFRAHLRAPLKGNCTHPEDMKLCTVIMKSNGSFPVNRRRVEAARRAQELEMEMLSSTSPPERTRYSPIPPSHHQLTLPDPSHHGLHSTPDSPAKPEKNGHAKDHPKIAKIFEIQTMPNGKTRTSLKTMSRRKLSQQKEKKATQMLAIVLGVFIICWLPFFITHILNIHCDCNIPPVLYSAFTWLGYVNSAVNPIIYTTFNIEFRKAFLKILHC
#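 Agonist mode: compounds alone added to overnight-plated D2 PathHunter cells for 90 min at 37 C, with 57 uM final dopamine (EC100) defining full response. Beta-arrestin recruitment detected by chemiluminescent reagent, read after 1 h at ambient temperature.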
# D2 ag-2 – HTS Assay for Allosteric Agonists of the Human D2 Dopamine Receptor: Primary Screen for Agonists; D(2) dopamine receptor (Homo sapiens), P14416; HEK293 T-REx D2 cells, calcium flux agonist mode; activation, % at 2 µM; 340,000 compounds, 0.53% hits; AID 485358, 2010;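 active means activation over 3 SD above normal in the single-dose calcium agonist read, cut at about 30% in these data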; further: 0% is about no effect
#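 Calcium-flux readout, 1 cycle/sec over 180 s following compound pin transfer, in inducible HEK293 Trex D2 cells (force-coupled); dopamine controls included. Positive calcium responses during this window marked compounds as potential agonists.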
# D2 antagonist – HTS Assay for Allosteric Antagonists of the Human D2 Dopamine Receptor: Primary Screen for Antagonists; AID 485344, 2010; HEK293 TREx D2 cells, calcium flux, dopamine EC80; 340,000 compounds, 2% hits; D(2) dopamine receptor (Homo sapiens), P14416; inhibition, % at 10 µM; in the data active means inhibition above about 30%; inactive means below that, where a call was filed; further: 0% is about no effect
#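 HEK293 T-REx D2 cells, tet-induced, calcium dye no-wash. Cpd pintool add, 180 s kinetic, then EC80 DA, 180 s kinetic. Ca flux read.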
# D2 PAM-1 – Beta-Arrestin HTS for Positive Allosteric Modulators of the Human D2 Dopamine Receptor: Potentiators; potentiation, % (test concentration not listed); D(2) dopamine receptor (Homo sapiens), P14416; 360,000 compounds, 0.23% hits; DiscoveRx D2 beta-arrestin cells, luminescence, 90 min; 100% = 57 uM dopamine signal; AID 624464, 2012; in the data active means potentiation above about 50%
#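 D2 cells co-treated with compound plus 50 nM dopamine (EC20) for 90 min at 37 deg C to detect potentiation. Beta-arrestin recruitment was read as enzyme-fragment luminescence after 1 h at ambient temperature. Full response was set by 57 uM dopamine.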
# D2 PAM-2 – HTS Assay for Positive Allosteric Modulators of the Human D2 Dopamine Receptor: Primary Screen for Potentiators | HEK293 T-REx D2, calcium flux, EC20 dopamine potentiation | potentiation, % at 10 µM | AID 485347, 2010 | D(2) dopamine receptor (Homo sapiens), P14416 | 340,000 compounds, 0.34% hits;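 active means potentiation over 3 SD above the plate norm, cut at about 30% in these data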; further: 0% is about no effect
#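 Using a no-wash calcium dye in inducible, force-coupled HEK293 Trex cells expressing D2, we tracked fluorescence each second for 180 s after compound, then for 180 s after EC20 dopamine to detect augmented signalling.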
# * = called active by the depositor; x = not tested or not shown. Rows were chosen to be rich in hits. Some 2.4% of all compounds tested hit in one or more screens of this group.
SMILES,D2 ag-1,D2 ag-2,D2 antagonist,D2 PAM-1,D2 PAM-2
COc1ccc(N2CCN(CC(O)COc3c(OC)cccc3OC)CC2)cc1 (stereo not given),-8.8,-1.6,20.8,-23.5,-18.2
CCCN(CCC)CCCNC(=S)Nc1ccc2nc(N3CCCC3)cc(C)c2c1,-2.7,4.1,-20.0,-17.0,-4.2
Cc1ccc(NC2=NCC(=O)N2c2ccc3c(c2)OCCO3)c(C)c1,-1.4,-1.2,9.4,-10.1,31.2*
CCn1c(O)c(N=NC(=O)C(O)c2ccccc2)c2ccccc21 (stereo not given),1.3,-0.2,-6.7,-1.1,3.2
O=C1CCCc2c1cc(C(=O)Nc1ccc(Br)cn1)c(=O)n2-c1ccccc1,11.0,3.8,10.5,55.2*,-3.0
O=C(NCCCN1CCc2ccccc2C1)Nc1ccc(Br)cc1,0.5,0.1,30.7*,-34.1,-18.9
CCN1CCN(C(=O)c2ccc3c(c2)c(C)c(C)n3Cc2ccccc2)CC1,-1.3,0.0,37.5*,-16.2,-32.1
c1ccc2c(C3OCC4(CCCC4)CO3)cccc2c1,1.3,x,x,-8.1,x
CN(C(=O)c1ccccc1C(=O)OCC(=O)c1ccccc1)c1ccccc1,2.0,x,x,2.0,x
CCOC(=O)c1c(C)n(C)c2ccc(OC)c(NC(=O)CCN3CCC(Cc4ccccc4)CC3)c12,-3.1,0.5,90.8*,-16.0,-32.4
Cc1cccc(N(C)C(CNS(=O)(=O)c2ccccc2)c2ccccc2)c1 (stereo not given),x,1.2,x,x,0.8
C=CCn1c(C)cc(C(=O)COC(=O)/C=C/c2cccc(OC)c2)c1C,-0.8,-2.0,42.0*,1.3,4.8
NC(=O)c1ccc(NC(=O)CSc2nnc(C3CC3)n2C2CC2)cc1,3.3,x,x,1.8,x
CCc1ccc(-n2nc(CO)c(C(=O)NCCc3ccccc3)n2)cc1,x,-0.9,x,x,0.6
Cc1n[nH]c(C)c1CCC(=O)N/N=C/c1cccc([N+](=O)[O-])c1,-1.2,2.6,45.5*,-6.4,11.1
c1ccc(CNc2cnccn2)cc1,0.8,-0.5,10.9,-3.0,40.8*
O=c1cc(CN2CCN(Cc3ccccc3)CC2)c2cc(Cl)ccc2o1,-7.6,-0.7,3.7,-47.1,-7.4
COc1ccc(NC(C)=O)cc1NC(=O)C1CCN(C(=O)Nc2ccccc2)CC1,-0.5,-0.9,-10.5,4.2,7.2
CCOC(=O)C1CCCN(Cc2nc(N)nc(Nc3ccccc3OC)n2)C1 (stereo not given),-4.4,-0.8,34.4*,-5.6,-10.3
Cc1ccc(C(=O)N2CCCC(CCC(=O)N3CCN(c4ccccn4)CC3)C2)cc1C (stereo not given),-2.6,1.6,1.3,-5.2,5.2
COCC(=O)Nc1cccc(C(F)(F)F)c1,-5.8,0.8,-7.7,-16.2,32.7*
COc1ccc(-c2noc(CCC(=O)NCCCN3CCN(c4ccc(F)cc4)CC3)n2)cc1,-1.9,0.9,95.3*,-3.5,-20.5
Cn1c(Cc2ccccc2)nnc1SCC(=O)N1CCOCC1,-2.1,0.8,-23.4,-3.1,2.8
COc1ccc(NC(=O)COC(=O)Cn2cnc3ccccc3c2=O)cc1OC,-2.1,0.8,-11.5,-6.1,-0.3
Cc1cccc(N(C)S(=O)(=O)c2ccc3c(c2)C(C)(C)C(=O)N3C)c1,3.6,-0.5,40.9*,-1.0,2.7
SMILES,D2 ag-1,D2 ag-2,D2 antagonist,D2 PAM-1,D2 PAM-2
Cc1ccc(C)c(Nc2nc(-c3ccncc3)nc3ccccc23)c1,4.6,x,35.8*,-4.1,13.5
COc1ccc(NC(=O)CN(C)C(=O)CN2C(=O)c3ccc([N+](=O)[O-])cc3C2=O)cc1,10.8,0.5,0.3,65.7*,-5.5
S=C(Nc1cccc(Cl)c1)N1CCN(c2ccccn2)CC1,-5.3,1.7,-15.5,-0.7,-11.1
COc1cc(-c2nc3nc(C)cc(C)n3c2Nc2ccc(Cl)cc2)ccc1O,x,1.0,x,x,-0.9
O=C(CSc1nccc(=O)[nH]1)Nc1ccc(S(=O)(=O)N2CCOCC2)cc1,-0.7,0.3,31.5*,-2.1,5.0
Cc1c(CC(=O)NCC(=O)O)c(=O)oc2cc3c(cc12)CCC(C)(C)O3,7.3,1.0,19.7,-10.7,-5.8
CCN(CC)CCOC(=O)c1ccc(Cl)cc1,-4.8,-0.1,-5.2,-45.5,5.5
COc1ccc(S(=O)(=O)N2CCCCCC2)cc1C(=O)N(C)Cc1ccc(Cl)cc1Cl,0.1,2.4,46.9*,6.9,-13.9
CC1=C(C(=O)NCCN2CCN(C)CC2)C2(CCC(C)CC2)OC1=O (stereo not given),-0.9,0.1,61.5*,-7.3,22.8
CCCCc1ccc(NC(=S)NCCc2ccc(F)cc2)cc1,0.2,0.2,30.5*,-10.8,-25.0
COc1ccc(OC)c(-c2cc(C(=O)Nc3cc(C)on3)no2)c1,-1.6,-1.3,38.2*,-18.5,-39.8
CCC1=C(OC(=O)N(CC)CC)N2C(=O)OC(=NCCOC)[C@]2(Cc2ccccc2)[C@H]2C1=CC[C@H]1C(=O)NC(=O)[C@H]12,1.1,0.6,51.7*,-9.3,-1.1
C=Cc1ccc(Cn2c(C(=O)O)c(CNCc3ccc(F)cc3)c3ccc(C)cc32)cc1,x,0.1,x,x,-7.4
COc1ccc(-c2nc3sc(CCNS(=O)(=O)c4c(C)cc(C)cc4C)c(C)n3n2)cc1,x,x,x,x,8.8
Cc1ccccc1OCC(=O)Nc1ccccc1OCc1cc(=O)n2ccccc2n1,x,-0.6,x,x,8.3
COc1cccc(-n2cc(C(=O)Nc3cc(OC)c(OC)c(OC)c3)c3ccccc3c2=O)c1,x,-0.4,x,x,3.4
Cc1cc(C)c(NC(=O)CN(C)S(=O)(=O)c2ccc3c(c2)n(C)c(=O)c(=O)n3C)c(C)c1,-4.6,0.1,8.4,0.7,75.5*
CCN1C(=O)c2ccccc2S(=O)c2ccc(C(=O)N3CCCCCC3)cc21 (stereo not given),-0.6,-0.2,32.3*,-2.7,-3.2
COc1ccccc1CNCC(O)Cn1c2ccccc2c2ccccc21 (stereo not given),0.9,2.7,42.3*,-2.3,5.3
Cc1ccccc1C(=O)NCCNC(=O)c1ccccn1,-4.8,3.4,-3.1,-7.5,0.4
O=C(CN1CCN(Cc2ccccc2)CC1)Nc1cccc(C(F)(F)F)c1,-1.6,0.1,39.2*,-13.8,-23.9
COc1cccc(-c2nc(SCC(=O)Nc3ccc4c(c3)OCCO4)c(-c3ccc(C)cc3)[nH]2)c1,x,1.5,x,x,x
Cc1cc(C)nc(NN2C(=O)/C(=C/c3ccc(O)cc3)SC2=S)n1,-7.4,8.9,44.7*,-18.4,8.3
Cc1ccc(NC(=O)COc2coc(CN3CCN(c4ccccc4)CC3)cc2=O)cc1,0.6,10.6,9.1,-9.6,-6.1
